Source: the supplement of paper PMC11001985

Compound: C#CCNC(=O)CCSSCCC(=O)NCCc1ccc(C=O)c(C=O)c1
Assay: lysine labeling ratio R10:1 (500 µM / 50 µM probe), SILAC-ABPP in living cells; higher = lower intrinsic lysine reactivity toward the probe, active = 2 or less
Conditions: HeLa; probe concentrations 500 vs 50 µM
Protocol: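 Living HeLa cells (SILAC light/heavy) in PBS at room temperature were labeled with 50 µM versus 500 µM of the lysine-reactive, reductant-cleavable probe OPA-S-S-alkyne (SILAC labeling time not stated). Probe-modified peptides were CuAAC-biotinylated, captured on neutravidin and eluted with DTT/IAA, then quantified by LC-MS/MS. R = median peptide ratio per lysine (500/50 µM), combined over 3 forward and 3 reverse SILAC replicates. Ratios are capped at 20; R < 2 = hyper-reactive.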

Sequence of UniProt Q13813 (Q13813 whole entry): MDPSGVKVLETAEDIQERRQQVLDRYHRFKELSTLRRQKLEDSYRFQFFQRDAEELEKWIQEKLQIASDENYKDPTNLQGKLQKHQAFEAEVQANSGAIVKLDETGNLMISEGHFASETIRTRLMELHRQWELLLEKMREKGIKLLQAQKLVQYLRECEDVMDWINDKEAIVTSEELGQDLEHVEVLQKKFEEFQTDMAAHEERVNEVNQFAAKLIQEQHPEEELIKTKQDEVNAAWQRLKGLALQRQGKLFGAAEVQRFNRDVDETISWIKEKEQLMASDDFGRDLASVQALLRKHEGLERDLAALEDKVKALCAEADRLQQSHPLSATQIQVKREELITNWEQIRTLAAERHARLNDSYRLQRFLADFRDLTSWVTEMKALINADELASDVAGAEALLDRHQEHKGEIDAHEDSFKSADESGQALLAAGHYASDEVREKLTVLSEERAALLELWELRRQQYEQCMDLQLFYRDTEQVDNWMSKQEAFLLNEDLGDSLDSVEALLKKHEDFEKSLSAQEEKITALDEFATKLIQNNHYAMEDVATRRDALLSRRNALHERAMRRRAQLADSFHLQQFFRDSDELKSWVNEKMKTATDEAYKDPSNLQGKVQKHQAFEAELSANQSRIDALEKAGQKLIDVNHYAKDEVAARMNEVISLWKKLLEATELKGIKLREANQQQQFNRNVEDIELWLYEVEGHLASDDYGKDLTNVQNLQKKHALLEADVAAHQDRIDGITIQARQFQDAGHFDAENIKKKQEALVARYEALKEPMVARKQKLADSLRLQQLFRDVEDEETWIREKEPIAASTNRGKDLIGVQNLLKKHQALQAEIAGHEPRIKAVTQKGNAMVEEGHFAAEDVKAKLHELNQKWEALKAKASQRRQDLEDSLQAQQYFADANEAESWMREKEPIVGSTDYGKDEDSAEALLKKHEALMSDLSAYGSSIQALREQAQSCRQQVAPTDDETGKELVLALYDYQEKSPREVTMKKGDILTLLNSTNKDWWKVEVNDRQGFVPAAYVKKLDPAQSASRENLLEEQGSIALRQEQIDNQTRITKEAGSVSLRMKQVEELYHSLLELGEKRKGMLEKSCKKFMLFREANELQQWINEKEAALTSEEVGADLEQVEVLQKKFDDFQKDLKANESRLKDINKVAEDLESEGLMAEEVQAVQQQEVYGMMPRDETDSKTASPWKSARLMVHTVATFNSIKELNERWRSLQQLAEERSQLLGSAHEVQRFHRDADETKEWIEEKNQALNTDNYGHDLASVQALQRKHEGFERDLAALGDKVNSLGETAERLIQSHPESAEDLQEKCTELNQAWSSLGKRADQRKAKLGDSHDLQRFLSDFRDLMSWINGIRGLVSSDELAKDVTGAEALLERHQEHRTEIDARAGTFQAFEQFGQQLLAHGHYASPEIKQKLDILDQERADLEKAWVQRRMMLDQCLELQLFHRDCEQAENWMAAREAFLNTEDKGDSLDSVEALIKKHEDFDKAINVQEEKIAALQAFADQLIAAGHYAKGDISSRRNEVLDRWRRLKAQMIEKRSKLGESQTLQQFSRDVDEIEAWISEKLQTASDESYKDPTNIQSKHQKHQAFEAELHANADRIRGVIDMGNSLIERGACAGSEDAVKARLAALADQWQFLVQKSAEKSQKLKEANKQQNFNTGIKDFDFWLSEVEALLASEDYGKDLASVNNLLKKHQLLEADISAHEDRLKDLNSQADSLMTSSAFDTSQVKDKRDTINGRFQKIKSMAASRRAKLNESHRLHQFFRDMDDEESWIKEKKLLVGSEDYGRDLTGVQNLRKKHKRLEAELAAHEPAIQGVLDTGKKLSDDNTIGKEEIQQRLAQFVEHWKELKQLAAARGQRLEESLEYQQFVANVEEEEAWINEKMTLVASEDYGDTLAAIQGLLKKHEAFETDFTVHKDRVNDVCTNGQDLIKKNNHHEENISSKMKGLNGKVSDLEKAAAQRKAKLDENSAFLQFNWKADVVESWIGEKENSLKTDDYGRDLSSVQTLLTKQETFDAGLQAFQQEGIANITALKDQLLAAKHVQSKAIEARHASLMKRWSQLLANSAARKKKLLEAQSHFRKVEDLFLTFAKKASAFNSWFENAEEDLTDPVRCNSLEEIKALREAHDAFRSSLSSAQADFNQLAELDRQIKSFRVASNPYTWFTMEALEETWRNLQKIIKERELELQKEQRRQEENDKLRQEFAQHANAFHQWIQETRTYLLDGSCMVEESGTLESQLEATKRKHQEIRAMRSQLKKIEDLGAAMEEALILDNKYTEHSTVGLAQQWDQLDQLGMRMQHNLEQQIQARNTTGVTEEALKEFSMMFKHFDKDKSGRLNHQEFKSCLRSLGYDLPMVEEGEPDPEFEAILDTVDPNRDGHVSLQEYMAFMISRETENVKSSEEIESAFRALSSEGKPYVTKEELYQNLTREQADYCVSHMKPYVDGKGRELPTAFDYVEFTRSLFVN
Sequence of UniProt Q9H4F8 (Q9H4F8 whole entry): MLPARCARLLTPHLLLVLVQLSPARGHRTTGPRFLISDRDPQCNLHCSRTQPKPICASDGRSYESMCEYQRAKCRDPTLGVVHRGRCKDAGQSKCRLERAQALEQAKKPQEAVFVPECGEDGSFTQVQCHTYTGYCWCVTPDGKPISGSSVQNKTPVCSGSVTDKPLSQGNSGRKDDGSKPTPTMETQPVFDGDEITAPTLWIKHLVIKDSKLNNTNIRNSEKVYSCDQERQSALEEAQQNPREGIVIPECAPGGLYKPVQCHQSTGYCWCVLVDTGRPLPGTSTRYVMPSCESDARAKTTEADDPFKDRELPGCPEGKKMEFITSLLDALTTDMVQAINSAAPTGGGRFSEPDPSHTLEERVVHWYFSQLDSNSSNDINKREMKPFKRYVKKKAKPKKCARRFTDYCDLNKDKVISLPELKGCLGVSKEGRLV
Sequence of UniProt P61604 (P61604 whole entry): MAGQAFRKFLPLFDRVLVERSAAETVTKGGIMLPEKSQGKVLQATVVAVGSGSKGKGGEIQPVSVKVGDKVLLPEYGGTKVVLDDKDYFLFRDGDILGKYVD
Sequence of UniProt P20645 (P20645 whole entry): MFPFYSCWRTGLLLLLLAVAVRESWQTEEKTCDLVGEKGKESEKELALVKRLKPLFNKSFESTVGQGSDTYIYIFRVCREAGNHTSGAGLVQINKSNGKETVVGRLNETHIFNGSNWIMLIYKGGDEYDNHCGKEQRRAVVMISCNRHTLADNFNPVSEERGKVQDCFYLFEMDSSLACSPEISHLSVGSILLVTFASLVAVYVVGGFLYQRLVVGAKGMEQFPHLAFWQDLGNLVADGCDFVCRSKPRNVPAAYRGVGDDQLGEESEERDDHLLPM
Sequence of UniProt P48509 (P48509 whole entry): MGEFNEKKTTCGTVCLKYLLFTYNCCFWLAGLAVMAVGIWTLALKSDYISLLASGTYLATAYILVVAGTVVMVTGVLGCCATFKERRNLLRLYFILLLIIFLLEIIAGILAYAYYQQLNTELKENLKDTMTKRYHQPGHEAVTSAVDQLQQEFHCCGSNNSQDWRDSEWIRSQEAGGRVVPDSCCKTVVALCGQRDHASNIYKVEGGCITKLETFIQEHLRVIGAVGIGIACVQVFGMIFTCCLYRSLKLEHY
Sequence of UniProt O00159 (O00159 whole entry): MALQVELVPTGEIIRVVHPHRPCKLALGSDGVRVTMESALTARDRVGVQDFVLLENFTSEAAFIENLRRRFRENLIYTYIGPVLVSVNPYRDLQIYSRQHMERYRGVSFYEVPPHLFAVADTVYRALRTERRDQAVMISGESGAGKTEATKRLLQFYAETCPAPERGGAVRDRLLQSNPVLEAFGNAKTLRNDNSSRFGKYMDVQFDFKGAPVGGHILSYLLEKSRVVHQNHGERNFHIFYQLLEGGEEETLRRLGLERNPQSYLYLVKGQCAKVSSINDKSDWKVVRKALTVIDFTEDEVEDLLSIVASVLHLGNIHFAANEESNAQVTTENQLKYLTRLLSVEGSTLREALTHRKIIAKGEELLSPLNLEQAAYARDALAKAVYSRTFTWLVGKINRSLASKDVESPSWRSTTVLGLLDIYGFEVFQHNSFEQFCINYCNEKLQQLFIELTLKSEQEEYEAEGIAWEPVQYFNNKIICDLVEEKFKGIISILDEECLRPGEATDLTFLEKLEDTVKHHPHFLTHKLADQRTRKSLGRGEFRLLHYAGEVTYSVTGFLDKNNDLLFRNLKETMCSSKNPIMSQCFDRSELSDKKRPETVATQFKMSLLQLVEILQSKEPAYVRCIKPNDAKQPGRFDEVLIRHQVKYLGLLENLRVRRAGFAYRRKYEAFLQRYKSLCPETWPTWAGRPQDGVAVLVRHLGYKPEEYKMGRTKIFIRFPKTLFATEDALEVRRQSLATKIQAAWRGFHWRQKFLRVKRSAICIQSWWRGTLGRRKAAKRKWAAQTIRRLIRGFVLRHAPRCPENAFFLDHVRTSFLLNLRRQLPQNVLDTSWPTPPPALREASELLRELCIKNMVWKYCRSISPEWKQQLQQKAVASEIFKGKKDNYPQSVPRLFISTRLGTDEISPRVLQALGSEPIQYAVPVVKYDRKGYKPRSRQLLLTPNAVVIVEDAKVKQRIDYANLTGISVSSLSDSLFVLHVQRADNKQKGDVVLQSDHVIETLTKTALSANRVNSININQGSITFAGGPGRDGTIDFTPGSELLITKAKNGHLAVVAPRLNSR
Sequence of UniProt Q15365 (Q15365 whole entry): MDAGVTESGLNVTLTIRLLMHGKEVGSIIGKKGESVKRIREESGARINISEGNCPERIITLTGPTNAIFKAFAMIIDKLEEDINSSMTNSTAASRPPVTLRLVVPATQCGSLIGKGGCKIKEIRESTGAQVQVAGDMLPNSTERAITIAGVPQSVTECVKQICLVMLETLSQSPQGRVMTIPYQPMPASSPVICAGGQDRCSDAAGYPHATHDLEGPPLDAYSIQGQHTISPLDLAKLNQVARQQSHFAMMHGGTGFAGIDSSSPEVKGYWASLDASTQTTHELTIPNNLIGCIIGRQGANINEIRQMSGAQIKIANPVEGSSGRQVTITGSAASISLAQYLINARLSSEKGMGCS

| Target | lysine labeling ratio R10:1 |
| --- | --- |
| UniProt Q15365 (lysine site: K314) | 1.71 (active) |
| CD109 (lysine site: K952) (UniProt Q6YHK3) | 0.643 (active) |
| DNAJA1 (lysine site: K136) (UniProt P31689) | 1.69 (active) |
| CD151 (lysine site: K132) (UniProt P48509) | 2.31 (inactive) |
| FN1 (lysine site: K2027) (UniProt P02751) | 13 (inactive) |
| HSPE1 (lysine site: K99) (UniProt P61604) | 4.89 (inactive) |
| HSPD1 (lysine site: K364) (UniProt P10809) | 2.45 (inactive) |
| PVR (lysine site: K144) (UniProt P15151) | 4.25 (inactive) |
| ROBO1 (lysine site: K503) (UniProt Q9Y6N7) | 7.35 (inactive) |
| LRPAP1 (lysine site: K182) (UniProt P30533) | 0.73 (active) |
| GPRC5A (lysine site: K14) (UniProt Q8NFJ5) | 6.52 (inactive) |
| TFRC (lysine site: K95) (UniProt P02786) | 4.27 (inactive) |
| PTPRS (lysine site: K1001) (UniProt Q13332) | 4.13 (inactive) |
| CACNA2D1 (lysine site: K842) (UniProt P54289) | 4.24 (inactive) |
| FOLR1 (lysine site: K46) (UniProt P15328) | 12.6 (inactive) |
| UniProt P23352 (lysine site: K279) | 3.78 (inactive) |
| MYH9 (lysine site: K1724) (UniProt P35579) | 1.66 (active) |
| CFL1 (lysine site: K78) (UniProt P23528) | 1.61 (active) |
| ANXA2 (lysine site: K49) (UniProt P07355) | 3.95 (inactive) |
| CKAP4 (lysine site: K405) (UniProt Q07065) | 1.2 (active) |

| Target | lysine labeling ratio R10:1 |
| --- | --- |
| GALNT7 (lysine site: K648) (UniProt Q86SF2) | 1.92 (active) |
| FAT1 (lysine site: K978) (UniProt Q14517) | 0.71 (active) |
| UniProt Q9UII2 (lysine site: K49) | 3.39 (inactive) |
| A2M (lysine site: K115) (UniProt P01023) | 0.757 (active) |
| PTPRF (lysine site: K994) (UniProt P10586) | 4.54 (inactive) |
| FLNB (lysine site: K746) (UniProt O75369) | 3.48 (inactive) |
| UniProt Q15149 (lysine site: K1573) | 2.01 (inactive) |
| UniProt P61978 (lysine site: K34) | 3.82 (inactive) |
| UniProt P62258 (lysine site: K12) | 7.18 (inactive) |
| SMOC1 (lysine site: K308) (UniProt Q9H4F8) | 4.95 (inactive) |
| SPTAN1 (lysine site: K1023) (UniProt Q13813) | 9.87 (inactive) |
| SPTAN1 (lysine site: K241) (UniProt Q13813) | 7.04 (inactive) |
| PIEZO1 (lysine site: K113) (UniProt Q92508) | 4.13 (inactive) |
| TXNDC5 (lysine site: K429) (UniProt Q8NBS9) | 0.74 (active) |
| UniProt P46781 (lysine site: K30) | 1.01 (active) |
| GPI (lysine site: K89) (UniProt P06744) | 1.12 (active) |
| MYO1C (lysine site: K781) (UniProt O00159) | 1.34 (active) |
| M6PR (lysine site: K99) (UniProt P20645) | 1.86 (active) |
| DDX3X (lysine site: K264) (UniProt O00571) | 1.78 (active) |
| RPL28 (lysine site: K72) (UniProt P46779) | 2.12 (inactive) |
